The values below come from PubChem BioAssay (Tox21).

Activity calls are given as the source filed them. The call rests on the fitted dose curve; in most records, active means well fitted curve in the direction sought with a large enough effect in the repeat runs; inconclusive means weak or mixed curves; inactive means flat fitted curve, though single readings scatter.
On the % scale 0 is the no-effect control and ±100 the full control effect.

The first experiment can be described thus: qHTS assay to test for compound auto fluorescence at 535 nm (green) in HEK293 cells (AID 720680). The settings on record: green autofluorescence 485/535 nm; series mostly up to 91.3 µM; fluorescence, % of fluorescein: at the top concentration.
As for `CC(=O)OCC(=O)[C@@]1(O)CC[C@H]2[C@@H]3CCC4=CC(=O)C=C[C@]4(C)[C@H]3[C@@H](O)C[C@@]21C`, the “fluorescence, % of fluorescein” value is -0.0085% [at 46 µM] (inactive).
Turning to `CCCCC(CC)CCC(CC(C)C)OS(=O)(=O)O` (stereo not given), the result was inactive.
As to `C=C(C)C(=O)OCCCC`, the “fluorescence, % of fluorescein” value was -0.0776% [at 95.7 µM] (inactive).
On the same count and under the same terms, to `CC(C)C(C)C` belongs -0.0052% (inactive); to `CC(=O)Oc1ccc(C(C)=O)cc1`, -0.0882% [at 95.7 µM] (inactive).
On the same count and under the same terms, to `CCCCCCCCC1CO1` (stereo not given) belongs 0.0361% [at 95.7 µM] (inactive); to `CC(C)c1cc(C(C)C)cc(C(C)C)c1`, -0.0099% (inactive).
The same measure, in the same setting: to `C=CC(=O)OCC[N+](C)(C)C` belongs 0.056% (inactive); to `CN(C)c1cc(NC(=O)CNC(C)(C)C)c(O)c2c1C[C@H]1C[C@H]3[C@H](N(C)C)C(=O)C(C(N)=O)=C(O)[C@@]3(O)C(=O)C1=C2O`, 0.0027% [at 46 µM] (inactive).
Regarding `CC1(C)C(=O)C(C)(C)C1=O`, the “fluorescence, % of fluorescein” value is -0.165% (inactive).
On the same count and under the same terms, then `CCCCCC(CC)OC(=O)CCCOc1ccc(Cl)cc1Cl` (stereo not given), with 0.05% (inactive); and `Cc1ccc2ccccc2n1`, with -0.0283% (inactive); and `C=CCON/C(CCC)=C1\C(=O)CC(C)(C)C(C(=O)OC)=C1O`, with -0.114% (inactive).
The same measure, in the same setting: then `CCCCCCC(O)CO` (stereo not given), with 0.0912% (inactive); and `Cc1ccc(O)c([N+](=O)[O-])c1`, with -0.0256% [at 95.7 µM] (inactive).
Same read-out and setting: then `CCCCCC(=O)CC`, with -0.228% [at 95.7 µM] (inactive); and `O=C1c2ccccc2C(=O)N1CO`, with -0.0699% [at 95.7 µM] (inactive); and `CN(C)CCC[C@@]1(c2ccc(F)cc2)OCc2cc(C#N)ccc21`, with -0.214% [at 46 µM] (inactive).
As for `CC(C)C[P+](C)(CC(C)C)CC(C)C`, the “fluorescence, % of fluorescein” value is -0.0444% (inactive).
Regarding `C=COCCCCO`, the “fluorescence, % of fluorescein” value was 0.0188% (inactive).
Still for that read-out and setting: to `O=C(O)Cc1c(Cl)ccc(Cl)c1Cl` belongs -0.0154% (inactive).
The same measure, in the same setting: then `CC(O)C(CO)C(C)O` (stereo not given), with 0.105% [at 95.7 µM] (inactive); and `CCOC(=O)CC`, with -0.035% (inactive); and `O=C1CC2(CCCC2)CC(=O)N1CCNCC1COc2ccccc2O1` (stereo not given), with 0.0231% [at 46 µM] (inactive).
Still for that read-out and setting: then `CCC(=O)OCCOc1ccccc1`, with -0.0116% (inactive).
As to `CC1=C(O)C(=O)CO1`, the “fluorescence, % of fluorescein” value was 0.0541% (inactive).
Regarding `CC[N+](C)(CC)CC`, the “fluorescence, % of fluorescein” value is 0.0502% (inactive).
On the same count and under the same terms, then `O=C(OOC(=O)c1ccccc1)c1ccccc1`, with -0.0571% [at 46 µM] (inactive); and `CCCCC(CC)COC(=O)CC#N` (stereo not given), with 0.0219% (inactive); and `O=S(=O)(O)c1cc(I)c(O)c2ncccc12`, with -0.242% [at 46 µM] (inactive).
On the same count and under the same terms, then `Cc1nc2ccc(Cl)cc2[nH]1`, with -0.0886% (inactive); and `COC(C)(C)CC(C)=O`, with 0.048% (inactive); and `CC(=O)Nc1ccc(OCCOCCOc2ccc(NC(C)=O)cc2)cc1`, with -0.0059% [at 46 µM] (inactive).
The same measure, in the same setting: to `CCCC(=O)CC` belongs -0.0077% [at 95.7 µM] (inactive).
Turning to `N#CC1(N)CCCCC1`, the “fluorescence, % of fluorescein” value is 0.0255% [at 95.7 µM] (inactive).

A further experiment in a line: qHTS assay to test for compound auto fluorescence at 460 nm (blue) in HEK293 cell free culture (AID 720681). Particulars: cell-free medium, autofluorescence 405/460 nm (blue); series mostly up to 91.3 µM; fluorescence, % of fluorescent control: at the top concentration. The procedure, abridged: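 Blue fluorescence (Ex 405/Em 460 nm, triamterene-equivalent) was read immediately after pin transfer of compound or DMSO into medium (DMEM, 10% FBS) without cells.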
`CC(=O)OCC(=O)[C@@]1(O)CC[C@H]2[C@@H]3CCC4=CC(=O)C=C[C@]4(C)[C@H]3[C@@H](O)C[C@@]21C`: the “fluorescence, % of fluorescent control” value is 0.0402% [at 46 µM] (inactive).
For the compound `CCCCC(CC)CCC(CC(C)C)OS(=O)(=O)O` (stereo not given), the outcome was inactive.
For the compound `C=C(C)C(=O)OCCCC`, the “fluorescence, % of fluorescent control” value is -0.178% [at 95.7 µM] (inactive).
Still for that read-out and setting: to `CC(C)C(C)C` belongs -0.0871% (inactive); to `CC(=O)Oc1ccc(C(C)=O)cc1`, -0.008% [at 95.7 µM] (inactive); to `CCCCCCCCC1CO1` (stereo not given), -0.0876% [at 95.7 µM] (inactive).
`CC(C)c1cc(C(C)C)cc(C(C)C)c1`: the “fluorescence, % of fluorescent control” value was -0.0195% (inactive).
On to `C=CC(=O)OCC[N+](C)(C)C`, for which the “fluorescence, % of fluorescent control” value is 0.0166% (inactive).
Still for that read-out and setting: to `CN(C)c1cc(NC(=O)CNC(C)(C)C)c(O)c2c1C[C@H]1C[C@H]3[C@H](N(C)C)C(=O)C(C(N)=O)=C(O)[C@@]3(O)C(=O)C1=C2O` belongs 0.292% [at 46 µM] (inactive).
The same measure, in the same setting: then `CC1(C)C(=O)C(C)(C)C1=O`, with -0.0637% (inactive); and `CCCCCC(CC)OC(=O)CCCOc1ccc(Cl)cc1Cl` (stereo not given), with 0.0199% (inactive).
The same measure, in the same setting: to `Cc1ccc2ccccc2n1` belongs -0.0557% (inactive).
On to `C=CCON/C(CCC)=C1\C(=O)CC(C)(C)C(C(=O)OC)=C1O`, for which the “fluorescence, % of fluorescent control” value was -0.257% (inactive).
On the same count and under the same terms, to `CCCCCCC(O)CO` (stereo not given) belongs -0.0066% (inactive); to `Cc1ccc(O)c([N+](=O)[O-])c1`, -0.213% [at 95.7 µM] (inactive); to `CCCCCC(=O)CC`, -0.0861% [at 95.7 µM] (inactive).
Still for that read-out and setting: then `O=C1c2ccccc2C(=O)N1CO`, with 0.058% [at 95.7 µM] (inactive).
For the compound `CN(C)CCC[C@@]1(c2ccc(F)cc2)OCc2cc(C#N)ccc21`, the “fluorescence, % of fluorescent control” value was -0.103% [at 46 µM] (inactive).
`CC(C)C[P+](C)(CC(C)C)CC(C)C`: the “fluorescence, % of fluorescent control” value was 0.132% (inactive).
Still for that read-out and setting: to `C=COCCCCO` belongs -0.0232% (inactive); to `O=C(O)Cc1c(Cl)ccc(Cl)c1Cl`, 0.091% (inactive); to `CC(O)C(CO)C(C)O` (stereo not given), 0.193% [at 95.7 µM] (inactive).
Turning to `CCOC(=O)CC`, the “fluorescence, % of fluorescent control” value is 0.0028% (inactive).
As for `O=C1CC2(CCCC2)CC(=O)N1CCNCC1COc2ccccc2O1` (stereo not given), the “fluorescence, % of fluorescent control” value is 0.0323% [at 46 µM] (inactive).
The same measure, in the same setting: to `CCC(=O)OCCOc1ccccc1` belongs -0.0547% (inactive); to `CC1=C(O)C(=O)CO1`, 0.606% (inactive).
The same measure, in the same setting: to `CC[N+](C)(CC)CC` belongs -0.0133% (inactive); to `O=C(OOC(=O)c1ccccc1)c1ccccc1`, -0.0618% [at 46 µM] (inactive).
Regarding `CCCCC(CC)COC(=O)CC#N` (stereo not given), the “fluorescence, % of fluorescent control” value is 0.0148% (inactive).
Same read-out and setting: then `O=S(=O)(O)c1cc(I)c(O)c2ncccc12`, with 2.48% [at 46 µM] (inactive); and `Cc1nc2ccc(Cl)cc2[nH]1`, with 0.0213% (inactive); and `COC(C)(C)CC(C)=O`, with 0.156% (inactive).
As to `CC(=O)Nc1ccc(OCCOCCOc2ccc(NC(C)=O)cc2)cc1`, the “fluorescence, % of fluorescent control” value is -0.0344% [at 46 µM] (inactive).
On the same count and under the same terms, to `CCCC(=O)CC` belongs 0.0773% [at 95.7 µM] (inactive); to `N#CC1(N)CCCCC1`, -0.0387% [at 95.7 µM] (inactive).

The nature of another experiment: qHTS assay to test for compound auto fluorescence at 535 nm (green) in HEK293 cell free culture (AID 720682). The settings on record: cell-free medium, green autofluorescence 485/535 nm, stronger effect = higher value; series mostly up to 91.3 µM; activity change: at the top concentration. The procedure, abridged:
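Steps: dispense DMEM/10% FBS into empty wells; pin in compound or DMSO; measure fluorescence at 485/535 nm. Values are fluorescein equivalents.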
Take `CC(=O)OCC(=O)[C@@]1(O)CC[C@H]2[C@@H]3CCC4=CC(=O)C=C[C@]4(C)[C@H]3[C@@H](O)C[C@@]21C`: the “activity change” value is 0.0149% [at 46 µM] (inactive).
Turning to `CCCCC(CC)CCC(CC(C)C)OS(=O)(=O)O` (stereo not given), the result was inactive.
On to `C=C(C)C(=O)OCCCC`, for which the “activity change” value is -0.0712% [at 95.7 µM] (inactive).
The same measure, in the same setting: to `CC(C)C(C)C` belongs -0.0435% (inactive); to `CC(=O)Oc1ccc(C(C)=O)cc1`, -0.0459% [at 95.7 µM] (inactive).
The same measure, in the same setting: then `CCCCCCCCC1CO1` (stereo not given), with -0.0869% [at 95.7 µM] (inactive); and `CC(C)c1cc(C(C)C)cc(C(C)C)c1`, with -0.0265% (inactive).
On the same count and under the same terms, to `C=CC(=O)OCC[N+](C)(C)C` belongs -0.0412% (inactive); to `CN(C)c1cc(NC(=O)CNC(C)(C)C)c(O)c2c1C[C@H]1C[C@H]3[C@H](N(C)C)C(=O)C(C(N)=O)=C(O)[C@@]3(O)C(=O)C1=C2O`, 0.0557% [at 46 µM] (inactive).
With `CC1(C)C(=O)C(C)(C)C1=O`, the “activity change” value is 0.0869% (inactive).
As for `CCCCCC(CC)OC(=O)CCCOc1ccc(Cl)cc1Cl` (stereo not given), the “activity change” value is -0.043% (inactive).
`Cc1ccc2ccccc2n1`: the “activity change” value is -0.0067% (inactive).
Turning to `C=CCON/C(CCC)=C1\C(=O)CC(C)(C)C(C(=O)OC)=C1O`, the “activity change” value is -0.0226% (inactive).
As for `CCCCCCC(O)CO` (stereo not given), the “activity change” value is 0.0157% (inactive).
The same measure, in the same setting: then `Cc1ccc(O)c([N+](=O)[O-])c1`, with -0.0434% [at 95.7 µM] (inactive); and `CCCCCC(=O)CC`, with -0.0335% [at 95.7 µM] (inactive); and `O=C1c2ccccc2C(=O)N1CO`, with -0.0381% [at 95.7 µM] (inactive).
Same read-out and setting: to `CN(C)CCC[C@@]1(c2ccc(F)cc2)OCc2cc(C#N)ccc21` belongs -0.284% [at 46 µM] (inactive); to `CC(C)C[P+](C)(CC(C)C)CC(C)C`, -0.0201% (inactive); to `C=COCCCCO`, -0.0564% (inactive).
The same measure, in the same setting: to `O=C(O)Cc1c(Cl)ccc(Cl)c1Cl` belongs 0.0023% (inactive); to `CC(O)C(CO)C(C)O` (stereo not given), -0.0017% [at 95.7 µM] (inactive); to `CCOC(=O)CC`, 0.0265% (inactive).
In the case of `O=C1CC2(CCCC2)CC(=O)N1CCNCC1COc2ccccc2O1` (stereo not given), the “activity change” value is 0.0206% [at 46 µM] (inactive).
`CCC(=O)OCCOc1ccccc1`: the “activity change” value was -0.0016% (inactive).
As to `CC1=C(O)C(=O)CO1`, the “activity change” value is 0.1% (inactive).
`CC[N+](C)(CC)CC`: the “activity change” value is -0.0604% (inactive).
Same read-out and setting: then `O=C(OOC(=O)c1ccccc1)c1ccccc1`, with -0.143% [at 46 µM] (inactive).
Same read-out and setting: to `CCCCC(CC)COC(=O)CC#N` (stereo not given) belongs -0.0165% (inactive); to `O=S(=O)(O)c1cc(I)c(O)c2ncccc12`, -0.18% [at 46 µM] (inactive); to `Cc1nc2ccc(Cl)cc2[nH]1`, 0.0388% (inactive).
On the same count and under the same terms, then `COC(C)(C)CC(C)=O`, with 0.0721% (inactive).
With `CC(=O)Nc1ccc(OCCOCCOc2ccc(NC(C)=O)cc2)cc1`, the “activity change” value is -0.0407% [at 46 µM] (inactive).
`CCCC(=O)CC`: the “activity change” value was 0.0002% [at 95.7 µM] (inactive).
On the same count and under the same terms, then `N#CC1(N)CCCCC1`, with 0.0678% [at 95.7 µM] (inactive).
